Source: PubChem BioAssay (NCI)
About 83,000 compounds went through this panel and 20% of them were active in at least one assay; those are over-represented in the sample as a whole.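 In brief: 96-well plates, 48 h treatment, single concentration, percent growth endpoint.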 Unmarked numbers belong to inactive results. Activity calls are given as the source filed them. Rule for the calls: active = growth percent below 10; inactive = the rest.

system: NCI-H23 lung; assay: NCI-60 one-dose screen, 48 h (100 = growth as untreated, 0 = no growth, -100 = all killed); details: 10 µM unless noted

| SMILES | growth |
| --- | --- |
| CC(C)(C)c1ccc(S(=O)(=O)Oc2ccc(-c3sc4cc(OS(=O)(=O)c5ccc(C(C)(C)C)cc5)ccc4c3C(=O)c3ccc(OCCN4CCCCC4)cc3)cc2)cc1 | 93.3% |
| COc1cc(/C=C/c2cc(/C=C/c3ccc(O)c(OC)c3)n(C(=O)Nc3ccc(Cl)cc3)n2)ccc1O | 3.16% (active) |
| O=c1cc(CP(=O)(O)O)c2cc(O)c(-c3ccccc3)cc2o1 | 101% |

system: NCI-H226 lung; assay: as above; details: 10 µM unless noted

| SMILES | growth |
| --- | --- |
| Cc1nc2sc(C(=O)Nc3cccc(Cl)c3C)c(N)c2cc1C(=O)/C=C/c1ccccc1 | -52.2% (active) |
| CN1CCN(Cc2ccc(NC(=O)c3cncc(C#Cc4cnc(N)cc4C#N)c3)cc2C(F)(F)F)CC1 | 7.61% (active) |
| c1cc(OCCN2CCCC2)ccc1CNc1ccc2nc(CCC3CCCCC3)[nH]c2c1 | 51.3% |
| CCN(CC)CCOc1ccc2c(-c3ccccc3)c(-c3ccc(OC)cc3)c(=O)oc2c1 | 85.2% |
| O=C1/C(=C/c2c[nH]c(=O)[nH]c2=O)SC(=S)N1Cc1ccccc1 | 102% |
| CCN(CC)CCCNc1cc(OC)c(OC)c2cccnc12 | 110% |
| COc1cc(Cc2cc(OC)c(O)c(OC)c2)cc(OC)c1O | 106% |
| CSc1ccc(N2C(=N)C(=S)N(c3ccc(C)cc3)C2=O)cc1 | 96.3% |
| CCOC(=O)/C(=C(/C)NCC(C)C)c1cc(O)c(O)c2c(C)cc(=O)[nH]c12 | 71.9% |
| C/C(=C(\c1ccc(OCCN2CCCCCC2)cc1)c1ccc(OC(=O)c2ccccc2)cc1)c1ccc(Cl)cc1 | 87.5% |
| COCCn1cc(-c2csc(-c3c[nH]c4ccc(F)cc34)n2)c2cccnc21 | 57.5% |
| Cc1ccc2cnc(N)c(C#Cc3cc(C(=O)Nc4ccc(CN5CCN(C)CC5)c(C(F)(F)F)c4)cnc3C)c2c1 | 7.1% (active) |
| O=C(NNc1nc2cc(F)ccc2n2c(CN3CCOCC3)ccc12)c1ccccc1 | 17.4% |
| COc1ccc(-c2nc(SCC(=O)Nc3nc4ccc(C)cc4s3)[nH]c(=O)c2C#N)cc1OC | 83.6% |
| CCOC(=O)c1ccc[nH]1 | 99.3% |
| COc1cc(Cc2cc(-c3ccccc3)nn(Cc3ccccc3)c2=O)cc(OC)c1OC | 46.2% |
| O=C(Nc1ccc(Nc2ccncc2)cc1)c1ccc(Nc2ccnc3ccc([N+](=O)[O-])cc23)cc1 | 89.8% |

| SMILES | growth |
| --- | --- |
| C[C@H]1[C@H](C)CC[C@]2(C(=O)NCCNCCN)CC[C@]3(C)C(=CC[C@@H]4[C@@]5(C)CCC(=O)C(C)(C)[C@@H]5CC[C@]43C)[C@H]12 | 99.3% |
| COc1ccc(C/C(C)=C(\c2ccc(Cl)cc2)c2ccc(OCCN3CCCC3)cc2)cc1 | 98.1% |
| CCOc1ccc(NC(=O)Nc2ccc(OCC)cc2)cc1 | 104% |
| Cc1ccc(NC(=O)c2cc3ccccc3cc2O)c(C)c1 | 86.6% |
| COC(=O)c1c2c(c[n+]([O-])c1C)C(=O)C=C(NCc1ccccc1)C2=O | -90.8% (active) |
| C=C1C(=O)O[C@H]2[C@H]1CC/C(CNC(=O)Cc1c[nH]c3ccccc13)=C\CC[C@@]1(C)O[C@@H]21 | -45.8% (active) |
| C#CCOc1ccc2nc(CCl)c(Cl)c(Nc3cccc(C(F)(F)F)c3)c2c1 | 84.7% |
| O=C1/C(=C/c2cccc(Br)c2)COc2ccc(O)cc21 | 101% |
| CCN(CC)CCOc1ccc(/C(=C(\C)Cc2ccc(OC)cc2)c2ccc(OC(=O)NCc3ccccc3)cc2)cc1 | 86.9% |
| O=C(CCCCCCCC(=O)N1CCCCC1)N1CCCCC1 | 109% |
| Cc1ccc(-c2nc(SCC(=O)N3CCN(c4cc5c(cc4F)c(=O)c(C(=O)O)cn5C4CC4)CC3)nc(Cl)c2C#N)cc1 | 104% |
| CSc1ccc2c3c(n(C[C@H](O)CO)c(=O)c2c1)-c1ccccc1C3=O | 12.8% |
| Cc1cn(C)cn1 | 108% |
| C#Cc1cccc(Nc2ncnc3cc(NC(=O)CCl)ccc23)c1 | -42.2% (active) |
| O=S(=O)(NCCNc1nccc(-c2c(-c3ccc(F)c(O)c3)nc3sccn23)n1)c1ccc(Cl)cc1 | 24.2% |
| COc1ccc(C(O)c2cc3c(N)c(C(=O)Nc4cccc5ccccc45)sc3nc2C)cc1 (configuration not stated) | 18.6% |
| O=C(Nc1cc(Cl)ccc1O)c1ccccc1Nc1ccnc(C(F)(F)F)c1 | 50.9% |
